This is a sample that favours compounds with a hit; in the whole collection about 3.1% have one here.
SSB-PriA inh – inhibitors of Klebsiella pneumoniae PriA binding to SSB C-terminal tail, primary screen, biochemical, AlphaScreen. PriA–SSB C-terminal tail interaction (Klebsiella pneumoniae). AlphaScreen SSBct-PriA binding, biotinylated peptide. inhibition, % at 33 µM. 430,000 compounds, 0.6% hits; in the data active = inhibition mostly above about 37%, no sharp cut-off; inactive = mostly below about 20%;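 also: plate controls were negative control peptide for no effect and reference peptide for full effect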
Anthrax LF prot – Bacillus anthracis LF protease inhibitors, primary screen, biochemical, multiplex microsphere, MLPCN library. Lethal factor (Bacillus anthracis), P15917. multiplex microsphere protease cleavage assay. inhibition, % at 10 µM. 360,000 compounds, 0.12% hits. AID 588501, 2011; also: plate controls were buffer without enzyme for full effect and enzyme alone for no effect
Target sequence (P15917 whole entry, looked up): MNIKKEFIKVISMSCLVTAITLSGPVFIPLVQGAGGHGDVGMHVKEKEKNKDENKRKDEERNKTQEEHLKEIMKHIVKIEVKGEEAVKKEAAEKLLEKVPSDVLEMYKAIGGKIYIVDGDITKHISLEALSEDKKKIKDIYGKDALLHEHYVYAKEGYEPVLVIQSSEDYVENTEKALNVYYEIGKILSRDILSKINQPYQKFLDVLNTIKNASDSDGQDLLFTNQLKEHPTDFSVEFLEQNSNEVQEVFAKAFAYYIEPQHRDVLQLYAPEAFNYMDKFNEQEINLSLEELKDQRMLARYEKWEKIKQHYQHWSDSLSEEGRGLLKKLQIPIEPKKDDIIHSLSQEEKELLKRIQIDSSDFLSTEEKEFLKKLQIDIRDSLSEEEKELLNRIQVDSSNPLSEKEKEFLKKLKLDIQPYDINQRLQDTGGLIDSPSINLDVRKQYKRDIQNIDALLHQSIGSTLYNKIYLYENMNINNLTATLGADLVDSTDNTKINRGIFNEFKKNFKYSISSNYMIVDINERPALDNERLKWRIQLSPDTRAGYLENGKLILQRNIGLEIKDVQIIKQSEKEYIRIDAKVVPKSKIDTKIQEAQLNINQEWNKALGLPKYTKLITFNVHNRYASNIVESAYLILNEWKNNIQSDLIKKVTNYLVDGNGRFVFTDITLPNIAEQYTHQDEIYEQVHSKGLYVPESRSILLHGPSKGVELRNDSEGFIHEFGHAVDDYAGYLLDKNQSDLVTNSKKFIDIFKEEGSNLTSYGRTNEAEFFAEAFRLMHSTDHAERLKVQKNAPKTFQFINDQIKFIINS
BoNT-A LC inh2 – BoNT/A light chain protease inhibitors, primary screen, biochemical, flow cytometry, MLPCN library; inhibition, % at 10 µM; 360,000 compounds, 0.17% hits; AID 588499, 2011; multiplex microsphere protease substrate cleavage; also: plate controls were buffer without enzyme for full effect and enzyme alone for no effect
Bead autofluor – compound fluorescence in toxin protease inhibitor counterscreen. compound autofluorescence counterscreen, microsphere flow cytometry; stronger effect = higher value. fluorescence intensity (concentration not given with the values). 360,000 compounds, 3.1% hits; in the data active = fluorescence intensity above about 16000; inconclusive = no clear call, values can overlap the other calls
BoNT F protease – BoNT/F light chain protease inhibitors, primary screen, biochemical, flow cytometry, MLPCN library | inhibition, % at 10 µM | Botulinum neurotoxin type F light chain protease (Clostridium botulinum) | Multiplex microsphere protease cleavage assay | AID 588497, 2011 | 360,000 compounds, 0.22% hits; in the data active = inhibition above about 35%, passing the limit was not always enough; inconclusive = no clear call, values can overlap the other calls; also: plate controls were buffer without enzyme for full effect and enzyme alone for no effect
Starred values were filed as active, the others as inactive; ? = inconclusive; . = no result given; ! = a repeat was not active. Rule as the data show it, unless noted: active = inhibition above about 30%; inconclusive = no clear call, values can overlap the other calls; inactive = below that.

SMILES	SSB-PriA inh	Anthrax LF prot	BoNT-A LC inh2	Bead autofluor	BoNT F protease
CCOc1ccc2[nH]c(=O)c(CN(Cc3cccnc3)C(=O)Nc3ccccc3OC)cc2c1	-3	-8	0	2483	0
CN1CCN(S(=O)(=O)c2cccc(C(=O)Nc3nc(-c4ccccc4)cs3)c2)CC1	7	-10	-1	23294*	-2
COc1ccc(SCC2CCN(C(=O)c3c(F)cccc3Cl)CC2)cc1	-5	.	.	.	.
CCOc1ccc(S(=O)(=O)Nc2ccc(CC(=O)NC)cc2)cc1F	-11	.	.	.	.
CCOC(=O)c1ccc(NC(=O)Nn2cnnc2)cc1	-8	3	-2	6519	0
O=C(c1csc(Nc2ccc(OC(F)F)cc2)n1)N1CCc2ccccc21	-15	.	.	.	.
O=C(c1ccccc1)c1ccc2c3c(cccc13)C(=O)N(c1ccc(N=Nc3ccccc3)cc1)C2=O	-5	.	.	.	.
O=C(NC(CO)(CO)CO)c1coc(=O)c(Br)c1	-13	-2	-1	17123*	-2
O=C(Nc1ccccc1)OCN1C(=O)c2ccccc2C1=O	-4	-2	-2	17484*	-6
O=C(Cn1cc(C(F)(F)F)ccc1=O)NN=Cc1cccc(Cl)c1Cl	-15	.	.	.	.
CCC(=O)NCC1CN(c2ccc(OC)cc2)C(=O)O1 (stereo not drawn)	-3	.	.	.	.
C=CCOC(=O)C1=C(C)Nc2nnnn2C1c1ccc(OC)cc1OC (stereo not drawn)	-9	-1	0	8240	-4
Cc1ccc(Cl)cc1NC(=O)c1cccc(OC(F)F)c1	-9	-4	8	20132*	5
O=C(O)c1cc(C(=O)O)c(-c2ccccc2)c(C(=O)O)c1	0	-4	-1	22323*	-1
CCOc1ccccc1C(=O)N1CCN(c2cccc(Cl)c2)CC1	6	-1	1	20455*	-2
CN1C(=O)CC(N2CCN(CC(=O)N3CCCC3)CC2)C1=O (stereo not drawn)	-3	2	1	3298	1
O=C(Nc1nnc(C2CCCO2)o1)c1cccc(Oc2ccccc2)c1 (stereo not drawn)	74*	.	.	.	.
Cc1ccc2cc(CN(CC(C)C)C(=O)C3CCCO3)c(=O)[nH]c2c1 (stereo not drawn)	-3	-7	1	8755	-4
CCCCCn1c(NS(=O)(=O)c2ccc(Cl)cc2)c(S(=O)(=O)c2ccc(C)cc2)c2nc3ccccc3nc21	43	.	.	.	.
Cc1noc(NS(=O)(=O)c2ccc(N/C=C/C(=O)c3ccncc3)cc2)c1C	-28	-2	?	16425*	0
CCc1ccc2[nH]c(=O)c(C(c3nnnn3Cc3ccccc3)N3CCOCC3)cc2c1 (stereo not drawn)	0	-3	?	21543*	0
COc1ccc(-c2ccnc3nc(N=CN(C)C)nn23)cc1	-11	.	.	.	.
Cc1ccc(S(=O)(=O)Nc2c(S(=O)(=O)c3ccc(C)cc3)c3nc4ccccc4nc3n2CCc2ccccc2)cc1	40	.	.	.	.
Cc1nc(NCCNC(=O)c2cccc3ccccc23)cc(-n2ccnc2C)n1	3	.	.	.	.
CCOC(=O)c1nnn(-c2ccccc2)c1C	2	-1	?	24310*	-7
SMILES	SSB-PriA inh	Anthrax LF prot	BoNT-A LC inh2	Bead autofluor	BoNT F protease
CCOc1ccc(C2C(=C(O)c3cccc(OC)c3)C(=O)C(=O)N2c2ccccn2)cc1OC (stereo not drawn)	-9	.	.	.	.
O=c1c2ccc(Cl)cc2[nH]c(=S)n1Cc1cccnc1	-10	-4	4	21022*	7
CCSc1nnc(NC(=O)c2cc(C)on2)s1	-1	-2	-2	11082	-11
CCOC(=O)N1CCN(C(=O)c2ccc3c(=O)n(Cc4ccccc4)c(=S)[nH]c3c2)CC1	-1	-1	0	2883	-12
Oc1c(N=Nc2ccc(F)cc2)ccc2ccccc12	39*	-6	-3	3301	-19
CSc1ccc(C2Nc3ccccc3-c3cc(C)nn32)cc1 (stereo not drawn)	-55	-2	3	21584*	4
O=C(CSCC(=O)N1CCN(c2ccccc2)CC1)Nc1nc(-c2ccccc2)cs1	17	.	.	.	.
Cc1ccc(S(=O)(=O)N2CCC(C(=O)Nc3sc4c(c3C#N)CCCC4)CC2)cc1	4	.	.	.	.
Cc1ccc2[nH]cc(C(=O)CN3CCN(C)CC3)c2c1	-11	-2	?	23399*	-2
CSCCC1NC2(C(=O)Nc3c(C)cc(Cl)cc32)[C@@H]2C(=O)N(C3CCCC3)C(=O)[C@H]12 (stereo partly drawn)	20	-6	?	23955*	-5
Cc1cccc(NC(=O)CSc2nnc(-c3ccc(S(=O)(=O)N4CCOCC4)cc3)n2C)c1	-4	-6	0	16637*	-2
CS(=O)(=O)c1ccccc1NC(=O)C12CC3CC(CC(C3)C1)C2	-7	.	.	.	.
COC(=O)C1=C(C)N(Cc2ccc(OC)c(OC)c2)C(=O)C1	-18	1	0	2868	8
O=Cc1ccc(-c2cccs2)s1	-20	-5	1	2852	-9
Cc1ccc(C=NNC(=O)c2csc3c2CCCC3)cc1	5	.	.	.	.
CC(=NNC(=S)N1CCN(C2CCCCCC2)CC1)c1ccccn1	-4	92*	82*	4342	74*
Cc1cc(C(=O)Nc2nnc(C(F)(F)F)s2)no1	0	1	0	22963*	0
CCOc1ccc(N(Cc2cc3ccc(C)cc3[nH]c2=O)S(C)(=O)=O)cc1	-19	-1	2	22539*	3
COc1cccc(CNC(=O)Cn2c(=O)c(N3CCCCC3)nc3ccccc32)c1OC	2	.	.	.	.
Cc1ccccc1-c1nc(CN2CCC(C(=O)NCC3CCCO3)CC2)c(C)o1 (stereo not drawn)	13	-8	-4	25315*	-6
COc1ccc(NC(=O)c2ccc(-c3ccc(-c4noc(C)n4)cc3C)cc2)cc1N1CCN(C)CC1	39*	-8	-1	5917	-20
COc1cc(C)ccc1OCC(=O)NC1CCCCCC1	-13	-5	0	3837	5
O=C(Nc1nc(-c2ccccn2)cs1)c1ccc2ncsc2c1	19	.	.	.	.
COc1cc(CNn2nnnc2N)cc(Br)c1OCc1c(Cl)cccc1Cl	11	-1	?	23392*	-6
COC(=O)CC1SCCNC1=O (stereo not drawn)	-6	1	-1	20974*	-1
SMILES	SSB-PriA inh	Anthrax LF prot	BoNT-A LC inh2	Bead autofluor	BoNT F protease
COCCN1CCC(CNC(=O)C(=O)Nc2ccccc2)CC1	-19	.	.	.	.
COC(=O)c1ccc(COc2cccc(OC)c2)o1	-14	-9	1	22471*	-3
N#Cc1nc(COc2ccc(Br)cc2)oc1N1CCCCC1	104*	.	.	.	.
CCCC(=O)Nc1cc(-c2nn(C)c(=O)c3ccccc23)ccc1N1CCCCC1	-15	-3	-2	16901*	-1
O=C(COc1ccccc1)NN=Cc1cc2c(cc1[N+](=O)[O-])OCO2	-8	.	.	.	.
COc1ccc(C2CCCCN(C(=O)Cc3ccsc3)C2)cc1 (stereo not drawn)	-6	.	.	.	.
Cc1ccc2nc(C(F)OC(F)(F)F)[nH]c2c1 (stereo not drawn)	-5	-2	-3	17272*	-7
Cc1cc(N2CCOCC2)cc(C)[n+]1[O-]	-4	-4	-1	16435*	0

Compound activity from PubChem BioAssay.
